The text below walks through data of PubChem BioAssay.

The nature of assay [1]: resazurin metabolic signal in HepG2 cells – cell-based, resazurin fluorescence, 24 h, PK04 Diversity Set, profiling panel (AID 1172). Also: test concentration not given here. As to conditions: HepG2 viability, higher = more signal. (Alamar Blue is a resazurin reagent that responds to reducing activity.)
Assay [2] is described as follows: budding yeast growth changes without added modifier – OD600, strain BY4716, 24 h, basal condition, primary screen (AID 1173). The following applies: S. cerevisiae BY4716 growth, OD600, 24 h; higher = more signal, called active from +8 up or from −8 down.
The nature of assay [3]: viability profiling in MM1S myeloma cells – cell-based, resazurin fluorescence, basal, 24 h, PK04 Diversity Set, profiling panel (AID 1174).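 Also: MM1S multiple myeloma cell line; test concentration not given here.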 The following applies: higher = more signal, called active from +8 up or from −8 down.
For assay [4], the target named is Dihydroorotate dehydrogenase (quinone), mitochondrial (Plasmodium falciparum (isolate 3D7)) (UniProt Q08210). Kind of assay: inhibition of P. falciparum DHODH – biochemical, C-terminal His tag, absorbance 600 nm, primary screen (AID 1175).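 Also: recombinant parasite enzyme with a five histidine tag at its C terminus; test concentration not given here.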 The following applies: PfDHODH enzyme, DCIP absorbance 600 nm; higher = more signal, called active from +8 up or from −8 down.

Assay [5] in a line: inhibition of PAO1 biofilm formation – strain PAO1, LB-PBS medium, absorbance 600 nm, primary screen (AID 1176). Also: test concentration not given here. As to conditions: P. aeruginosa PAO1 growth/biofilm, A600, 12 h; higher = more signal.
Assay [6] is described as follows: growth modulation of vineyard yeast isolate – strain RM11-1a, OD600, basal, 24 h, primary screen (AID 1177).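 Also: cultures grown under basal conditions with no added stressor; test concentration not given here.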 As to conditions: S. cerevisiae RM11-1a growth, OD600, 24 h; higher = more signal, called active from +8 up or from −8 down.
Assay [7] in a line: growth of efflux-deficient E. coli DRC39 – strain DRC39, OD650, 24 h, E. coli filamentation inducers, primary screen (AID 1178).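 Also: growth measured as culture turbidity by optical density at 650 nm; test concentration not given here.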 As to conditions: E. coli DRC39 acrAB, higher = more signal, called active from +8 up or from −8 down.
The nature of assay [8]: growth of efflux-deficient E. coli DRC39 – strain DRC39, OD650, 48 h, E. coli filamentation inducers, primary screen (AID 1179).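 Also: screen aims at cell division blockers that make cells filament.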 As to conditions: E. coli DRC39 delta-acrAB growth, higher = more signal, called active from +8 up or from −8 down.
Assay [9] in a line: viability profiling in RPMI8226 myeloma cells – cell-based, resazurin fluorescence, basal, 24 h, PK04 Diversity Set, profiling panel (AID 1180).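 Also: RPMI8826 multiple myeloma cell line at 5000 cells per well; test concentration not given here.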 As to conditions: higher = more signal.
In assay [10] the target is E3 ubiquitin-protein ligase XIAP (Homo sapiens) (UniProt P98170). Kind of assay: small molecules binding XIAP protein – biophysical, small-molecule microarray, fluorescence 635 nm, primary screen (AID 1181).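 Also: score merges 667 nm emission and signal to noise over triplicate slides.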 The following applies: higher = more signal.

Calls of active or inactive are those of the source. Unless noted, no rule for the calls is given here.

Chain of Dihydroorotate dehydrogenase (quinone), mitochondrial (Plasmodium falciparum (isolate 3D7)) (Q08210 whole entry, looked up): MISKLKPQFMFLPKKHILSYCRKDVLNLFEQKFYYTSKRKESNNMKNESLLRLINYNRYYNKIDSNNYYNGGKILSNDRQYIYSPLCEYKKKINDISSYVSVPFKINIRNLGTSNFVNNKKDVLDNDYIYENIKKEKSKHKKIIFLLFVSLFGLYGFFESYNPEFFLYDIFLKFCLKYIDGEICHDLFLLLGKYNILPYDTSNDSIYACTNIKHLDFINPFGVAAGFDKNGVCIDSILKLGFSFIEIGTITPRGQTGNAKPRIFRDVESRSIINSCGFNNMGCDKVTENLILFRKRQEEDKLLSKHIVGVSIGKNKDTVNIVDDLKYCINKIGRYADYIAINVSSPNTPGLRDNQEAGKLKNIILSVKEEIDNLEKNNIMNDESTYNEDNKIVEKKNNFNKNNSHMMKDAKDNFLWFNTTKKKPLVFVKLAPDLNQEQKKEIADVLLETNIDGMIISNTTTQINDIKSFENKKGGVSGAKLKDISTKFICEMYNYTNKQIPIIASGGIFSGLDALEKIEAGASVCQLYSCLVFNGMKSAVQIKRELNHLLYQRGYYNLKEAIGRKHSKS
Chain of E3 ubiquitin-protein ligase XIAP (Homo sapiens) (P98170 whole entry, looked up): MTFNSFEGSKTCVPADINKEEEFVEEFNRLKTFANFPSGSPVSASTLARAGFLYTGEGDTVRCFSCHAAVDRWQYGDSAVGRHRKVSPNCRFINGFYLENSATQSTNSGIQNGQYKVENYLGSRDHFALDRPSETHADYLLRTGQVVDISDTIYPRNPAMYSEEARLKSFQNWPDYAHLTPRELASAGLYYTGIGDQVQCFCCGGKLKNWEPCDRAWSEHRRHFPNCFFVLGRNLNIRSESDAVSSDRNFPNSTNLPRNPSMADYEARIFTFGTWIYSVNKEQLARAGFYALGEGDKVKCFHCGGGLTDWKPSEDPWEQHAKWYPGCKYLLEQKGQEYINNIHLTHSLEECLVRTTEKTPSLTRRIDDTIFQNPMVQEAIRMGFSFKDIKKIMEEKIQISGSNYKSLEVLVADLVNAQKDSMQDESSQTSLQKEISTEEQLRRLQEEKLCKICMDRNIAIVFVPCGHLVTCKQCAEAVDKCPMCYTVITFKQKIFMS

Take `C=C(CCCC)/C(=C/C[C@H](OC(=O)c1ccncc1)c1ccccc1OCCO)c1cnc2ccccc2c1`: the z-score was 0.381 in [1]; -0.0677 (inactive) in [2]; -1.07 (inactive) in assay [3]; 1.23 (inactive) in assay [5]; -0.254 (inactive) in assay [6]; 0.133 (inactive) in assay [7]. Further, the figures for the z-score in [8] and in assay [9] were 0.126 (inactive) and -0.64, respectively. In addition, the composite z-score in assay [4] is -2.03 (inactive); in assay [10] it was -0.252.
With `C=C(CCCC)/C(=C/C[C@H](OC(C)=O)c1ccccc1OCCO)c1cc(C(=O)OC)ccc1OC`, the z-score in [1] was -0.0696; in [2], -0.863 (inactive); in [3] it was 0.911 (inactive); in [5], -0.824 (inactive); in assay [6], -0.0572 (inactive); in assay [7] it was 0.427 (inactive). Moreover, the figures for the z-score in [8] and in assay [9] were 0.257 (inactive) and 0.682, respectively. The composite z-score in assay [4] is -2.1 (inactive); in assay [10], -0.28.
With `CC(C)C[C@@H]1NC(=O)[C@@H]2C[C@H](C(=O)O)[C@H](c3cccc(OCCO)c3)N2C1=O`, the z-score in [1] was -0.314; in [2], -0.0664 (inactive); in [3] it was 0.254 (inactive); in [5] it was -0.447 (inactive); in assay [6] it was -0.747 (inactive); in assay [7], 0.398 (inactive). The results for the z-score in assay [8] and in [9] were -0.263 (inactive) and 0.294, respectively. The composite z-score in assay [4] is -1.16 (inactive); in [10], -0.059.
Regarding `O[C@@H](Cc1ccccc1)[C@H]1C2C=CCCC=C2CN1Cc1cccc(Cl)c1` (stereo not given in full), the z-score in [1] is 0.318; in assay [2] it was -4.3 (inactive); in assay [3] it was -0.686 (inactive); in [5], 1.27 (inactive); in [6] it was -0.068 (inactive); in [7] it was 0.779 (inactive). Besides, the z-score in [8] is 0.73 (inactive); in assay [9], -0.0704. For the same compound, the figures for the composite z-score in assay [4] and in assay [10] were -0.255 (inactive) and -0.365, respectively.
`COc1ccc([C@H]2OC[C@@H]3C[C@@H](Cc4ccccc4)C(=O)N32)cc1`: the z-score was -0.384 in [1]; -3.32 (inactive) in [2]; 0.111 (inactive) in [3]; -0.0513 (inactive) in assay [5]; -0.64 (inactive) in assay [6]; -0.562 (inactive) in assay [7]. The values for the z-score in assay [8] and in assay [9] were -0.873 (inactive) and -0.219, respectively. Moreover, the figures for the composite z-score in assay [4] and in assay [10] were -0.431 (inactive) and -0.0337, respectively.
`CC(C)c1ccc(NN2C(C(O)c3ccc(B(O)O)cc3)C=CC3C(=O)N(c4ccccc4)C(=O)C32)cc1` (stereo not given): the z-score is -1.18 in assay [1]; 0.278 (inactive) in assay [2]; -1.2 (inactive) in [3]; 1.12 (inactive) in assay [5]; 0.728 (inactive) in assay [6]; -0.329 (inactive) in assay [7]. For the same compound, the z-score in [8] was -0.543 (inactive); in [9], -0.948. The results for the composite z-score in assay [4] and in [10] were -0.388 (inactive) and -0.119, respectively.
Consider `C=CCNC(=O)[C@@H]1[C@H]2C(=O)O[C@H](c3ccccc3)[C@H](c3ccccc3)N2[C@H](c2ccc(O)cc2)[C@@]12C(=O)N(C(=O)OCCOC)c1ccc(C#CCNC(N)=O)cc12`, for which the z-score was -0.0359 in assay [1]; 0.0215 (inactive) in assay [2]; -0.0272 (inactive) in assay [3]; 0.318 (inactive) in assay [5]; -0.586 (inactive) in [6]; 0.916 (inactive) in assay [7]. The values for the z-score in assay [8] and in [9] were 1.39 (inactive) and 0.302, respectively. For the same compound, the composite z-score is -1.74 (inactive) in assay [4] and -0.17 in [10].
Regarding `COC(=O)[C@@]1(Cc2ccc(F)cc2)[C@H]2c3cc(C(=O)N(C)C)n(Cc4cc(F)c(F)c(F)c4)c3C[C@H]2CN1C(=O)c1ccccc1`, the z-score is -2.13 in assay [1]; 1.56 (inactive) in [2]; -1.97 (inactive) in assay [3]; 0.15 (inactive) in [5]; 1.16 (inactive) in assay [6]; -0.194 (inactive) in assay [7]. In addition, the z-score in assay [8] is 0.38 (inactive); in assay [9], -3.47. In addition, the composite z-score is 0.349 (inactive) in assay [4] and 0.157 in assay [10].
For the compound `CN1C(=O)C2C=CC(C(O)c3ccc([N+](=O)[O-])cc3)N(N3CCCCC3)C2C1=O` (stereo not given), the z-score in [1] is -0.777; in [2], 0.217 (inactive); in assay [3], -0.51 (inactive); in assay [5], 0.711 (inactive); in assay [6] it was 0.189 (inactive); in [7], -0.884 (inactive). Further, the z-score in assay [8] was -1.24 (inactive); in [9] it was -0.85. The composite z-score in assay [4] was 0.0871 (inactive); in assay [10], 0.384.
Turning to `CN1C(=O)C2C=CC(C(O)C3CC=CCC3)N(N(c3ccccc3)c3ccccc3)C2C1=O` (stereo not given), the z-score was 0.129 in assay [1]; 1.16 (inactive) in assay [2]; -1.17 (inactive) in assay [3]; 0.599 (inactive) in assay [5]; 0.595 (inactive) in assay [6]; -0.486 (inactive) in assay [7]. Besides, the z-score is 0.364 (inactive) in assay [8] and -1.06 in assay [9]. The composite z-score in [4] is -0.0647 (inactive); in [10] it was -0.269.
In the case of `C=CCOC(=O)[C@@H]1[C@H]2C(=O)O[C@H](c3ccccc3)[C@H](c3ccccc3)N2[C@H](c2ccc(OCCOC(=O)[C@@H]3C[C@@H]4C(=O)NCC(=O)N4[C@@H]3c3ccc(O)cc3)cc2)[C@@]12C(=O)Nc1ccc(I)cc12`, the z-score in [1] was 0.978; in assay [2], 0.286 (inactive); in assay [3] it was 1.11 (inactive); in assay [5] it was 0.118 (inactive); in assay [6] it was 1.38 (inactive); in assay [7], 0.202 (inactive). Further, the results for the z-score in assay [8] and in [9] were -0.515 (inactive) and 1.3, respectively. Also, the figures for the composite z-score in assay [4] and in assay [10] were -0.365 (inactive) and 0.164, respectively.
As for `COC(=O)[C@@]1(Cc2ccc(F)cc2)[C@H]2c3cc(C(=O)N(C)C)n(Cc4ccccc4)c3C[C@H]2CN1C(=O)c1ccccc1`, the z-score in assay [1] was -1.49; in assay [2], 1.98 (inactive); in assay [3] it was -0.946 (inactive); in assay [5] it was 0.976 (inactive); in assay [6], 1.61 (inactive); in assay [7] it was -0.342 (inactive). Also, the z-score was 0.232 (inactive) in assay [8] and -2.86 in assay [9]. Also, the composite z-score in assay [4] was 0.151 (inactive); in assay [10] it was -0.2.
Turning to `CCCC[C@@H]1C[C@H]1[C@@H](NC(=O)c1cccs1)c1ccc(-c2ccccc2)cc1`, the z-score in assay [1] is 1.13; in assay [2] it was 0.748 (inactive); in [3], 0.921 (inactive); in assay [5], 1.03 (inactive); in assay [6] it was 0.822 (inactive); in assay [7], -0.409 (inactive). The z-score is -0.384 (inactive) in assay [8] and 0.661 in assay [9]. Further, the composite z-score in assay [4] is -1.02 (inactive); in assay [10], 0.416.
